Data reported in PubChem BioAssay.
Calls of active or inactive are those of the source. Rule as the data show it, unless noted: active = inhibition above about 80%; inactive = the rest.

assay: LFS_MB_P medulloblastoma growth inhibition, cell-based, chromothripsis tumors, cisplatin or BGB combos (AID 1671449); conditions: LFS_MB_P medulloblastoma cells, at 0.5 µM, stronger effect = higher value;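 also: cells exposed for 96 hours; 0% = vehicle DMSO and 100% = killing by high DMSO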

SMILES | inhibition
O=c1[nH]cnc2c1ncn2C1CCC(CO)O1 (configuration not stated) | -32.9% (inactive)
Cc1cn(C2C=CC(CO)O2)c(=O)[nH]c1=O (configuration not stated) | -20.9% (inactive)
Nc1ccn(C2CCC(CO)O2)c(=O)n1 (configuration not stated) | -21% (inactive)

same assay, conditions: LFS_MB_P medulloblastoma cells, measured here: combination with BGB IC20, at 0.005 µM

SMILES | inhibition [%]
O=c1[nH]cnc2c1ncn2C1CCC(CO)O1 (configuration not stated) | -16.1
Cc1cn(C2C=CC(CO)O2)c(=O)[nH]c1=O (configuration not stated) | -5.29
Nc1ccn(C2CCC(CO)O2)c(=O)n1 (configuration not stated) | -12.9

same assay, conditions: LFS_MB_P medulloblastoma cells, measured here: combination with BGB IC40, at 0.005 µM

SMILES | inhibition [%]
O=c1[nH]cnc2c1ncn2C1CCC(CO)O1 (configuration not stated) | -29.5
Cc1cn(C2C=CC(CO)O2)c(=O)[nH]c1=O (configuration not stated) | -35
Nc1ccn(C2CCC(CO)O2)c(=O)n1 (configuration not stated) | 8.5

same assay, conditions: LFS_MB_P medulloblastoma cells, measured here: combination with BGB IC40, at 0.05 µM

SMILES | inhibition [%]
O=c1[nH]cnc2c1ncn2C1CCC(CO)O1 (configuration not stated) | -24.5
Cc1cn(C2C=CC(CO)O2)c(=O)[nH]c1=O (configuration not stated) | -15.2
Nc1ccn(C2CCC(CO)O2)c(=O)n1 (configuration not stated) | -10.6

same assay, conditions: LFS_MB_P medulloblastoma cells, measured here: combination with cisplatin, at 0.5 µM, stronger effect = higher value

SMILES | inhibition [%]
O=c1[nH]cnc2c1ncn2C1CCC(CO)O1 (configuration not stated) | -38.2
Cc1cn(C2C=CC(CO)O2)c(=O)[nH]c1=O (configuration not stated) | -28.2
Nc1ccn(C2CCC(CO)O2)c(=O)n1 (configuration not stated) | -35

same assay, conditions: LFS_MB_P medulloblastoma cells, measured here: combination with cisplatin, at 5 µM, stronger effect = higher value

SMILES | inhibition [%]
O=c1[nH]cnc2c1ncn2C1CCC(CO)O1 (configuration not stated) | -16.6
Cc1cn(C2C=CC(CO)O2)c(=O)[nH]c1=O (configuration not stated) | -24.4
Nc1ccn(C2CCC(CO)O2)c(=O)n1 (configuration not stated) | -13

assay: HDN33 neuroblastoma growth inhibition, cell-based, chromothripsis tumors, cisplatin or BGB combos (AID 1671450); conditions: HDN33 neuroblastoma cells, BGB combo, at 5 µM, stronger effect = higher value;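 also: cells exposed to compound for four days; 0% = vehicle DMSO and 100% = cell killing by high DMSO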

SMILES | inhibition [%]
O=c1[nH]cnc2c1ncn2C1CCC(CO)O1 (configuration not stated) | -15.1
Cc1cn(C2C=CC(CO)O2)c(=O)[nH]c1=O (configuration not stated) | -42.2
Nc1ccn(C2CCC(CO)O2)c(=O)n1 (configuration not stated) | -33.4

same assay, conditions: HDN33 neuroblastoma cells, at 0.5 µM, stronger effect = higher value

SMILES | inhibition
O=c1[nH]cnc2c1ncn2C1CCC(CO)O1 (configuration not stated) | -10.3% (inactive)
Cc1cn(C2C=CC(CO)O2)c(=O)[nH]c1=O (configuration not stated) | -34.4% (inactive)
Nc1ccn(C2CCC(CO)O2)c(=O)n1 (configuration not stated) | -28.1% (inactive)

same assay, conditions: HDN33 neuroblastoma cells, cisplatin combo, at 5 µM, stronger effect = higher value

SMILES | inhibition [%]
O=c1[nH]cnc2c1ncn2C1CCC(CO)O1 (configuration not stated) | 0.055
Cc1cn(C2C=CC(CO)O2)c(=O)[nH]c1=O (configuration not stated) | -46.6
Nc1ccn(C2CCC(CO)O2)c(=O)n1 (configuration not stated) | -14

same assay, conditions: HDN33 neuroblastoma cells, measured here: with BGB IC20 combination, at 0.5 µM, stronger effect = higher value

SMILES | inhibition [%]
O=c1[nH]cnc2c1ncn2C1CCC(CO)O1 (configuration not stated) | -9.52
Cc1cn(C2C=CC(CO)O2)c(=O)[nH]c1=O (configuration not stated) | -50.9
Nc1ccn(C2CCC(CO)O2)c(=O)n1 (configuration not stated) | -28.7

same assay, conditions: HDN33 neuroblastoma cells, measured here: with cisplatin IC20 combination, at 0.5 µM, stronger effect = higher value

SMILES | inhibition [%]
O=c1[nH]cnc2c1ncn2C1CCC(CO)O1 (configuration not stated) | -5.77
Cc1cn(C2C=CC(CO)O2)c(=O)[nH]c1=O (configuration not stated) | -24.2
Nc1ccn(C2CCC(CO)O2)c(=O)n1 (configuration not stated) | -15.2

same assay, conditions: HDN33 neuroblastoma cells, single agent, at 5 µM, stronger effect = higher value

SMILES | inhibition [%]
O=c1[nH]cnc2c1ncn2C1CCC(CO)O1 (configuration not stated) | -6.37
Cc1cn(C2C=CC(CO)O2)c(=O)[nH]c1=O (configuration not stated) | -41
Nc1ccn(C2CCC(CO)O2)c(=O)n1 (configuration not stated) | -52.9

assay: ICB984 medulloblastoma cell growth inhibition, synergistic combos for chromothripsis tumors, cisplatin or BGB combos (AID 1671451; call rule not given here;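 also: cells exposed for 96 hours before readout; 0% = vehicle DMSO and 100% = killing by high DMSO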); conditions: ICB984 medulloblastoma cells, drug combinations, BGB IC20 combo, at 0.005 µM, stronger effect = higher value

SMILES | inhibition [%]
O=c1[nH]cnc2c1ncn2C1CCC(CO)O1 (configuration not stated) | 3.8
Cc1cn(C2C=CC(CO)O2)c(=O)[nH]c1=O (configuration not stated) | -4.4
Nc1ccn(C2CCC(CO)O2)c(=O)n1 (configuration not stated) | -1.06

same assay, conditions: ICB984 medulloblastoma cells, drug combinations, BGB IC40 combo, at 0.005 µM, stronger effect = higher value

SMILES | inhibition [%]
O=c1[nH]cnc2c1ncn2C1CCC(CO)O1 (configuration not stated) | -17.3
Cc1cn(C2C=CC(CO)O2)c(=O)[nH]c1=O (configuration not stated) | -46.7
Nc1ccn(C2CCC(CO)O2)c(=O)n1 (configuration not stated) | -15.6

same assay, conditions: ICB984 medulloblastoma cells, drug combinations, BGB IC40 combo, at 0.05 µM, stronger effect = higher value

SMILES | inhibition [%]
O=c1[nH]cnc2c1ncn2C1CCC(CO)O1 (configuration not stated) | -42.9
Cc1cn(C2C=CC(CO)O2)c(=O)[nH]c1=O (configuration not stated) | -3.74
Nc1ccn(C2CCC(CO)O2)c(=O)n1 (configuration not stated) | -24.6

same assay, conditions: ICB984 medulloblastoma cells, drug combinations, at 0.5 µM, stronger effect = higher value

SMILES | inhibition
O=c1[nH]cnc2c1ncn2C1CCC(CO)O1 (configuration not stated) | -12.4% (inactive)
Cc1cn(C2C=CC(CO)O2)c(=O)[nH]c1=O (configuration not stated) | -26.7% (inactive)
Nc1ccn(C2CCC(CO)O2)c(=O)n1 (configuration not stated) | -11.4% (inactive)

same assay, conditions: ICB984 medulloblastoma cells, drug combinations, cisplatin combo, at 0.05 µM, stronger effect = higher value

SMILES | inhibition [%]
O=c1[nH]cnc2c1ncn2C1CCC(CO)O1 (configuration not stated) | -46.9
Cc1cn(C2C=CC(CO)O2)c(=O)[nH]c1=O (configuration not stated) | -6.64
Nc1ccn(C2CCC(CO)O2)c(=O)n1 (configuration not stated) | -24.6

same assay, conditions: ICB984 medulloblastoma cells, drug combinations, cisplatin combo, at 0.5 µM, stronger effect = higher value

SMILES | inhibition [%]
O=c1[nH]cnc2c1ncn2C1CCC(CO)O1 (configuration not stated) | -0.57
Cc1cn(C2C=CC(CO)O2)c(=O)[nH]c1=O (configuration not stated) | -35.4
Nc1ccn(C2CCC(CO)O2)c(=O)n1 (configuration not stated) | -24.3

same assay, conditions: ICB984 medulloblastoma cells, drug combinations, cisplatin combo, at 5 µM, stronger effect = higher value

SMILES | inhibition [%]
O=c1[nH]cnc2c1ncn2C1CCC(CO)O1 (configuration not stated) | -45.9
Cc1cn(C2C=CC(CO)O2)c(=O)[nH]c1=O (configuration not stated) | -36.2
Nc1ccn(C2CCC(CO)O2)c(=O)n1 (configuration not stated) | 15.2

same assay, conditions: ICB984 medulloblastoma cells, drug combinations, measured here: 5 uM single agent, at 5 µM, stronger effect = higher value

SMILES | inhibition [%]
O=c1[nH]cnc2c1ncn2C1CCC(CO)O1 (configuration not stated) | -17.3
Cc1cn(C2C=CC(CO)O2)c(=O)[nH]c1=O (configuration not stated) | -29.8
Nc1ccn(C2CCC(CO)O2)c(=O)n1 (configuration not stated) | -2.52

assay: LFS_MB_1R medulloblastoma cell growth inhibition, synergistic combos for chromothripsis tumors, cisplatin or BGB combos (AID 1671452); conditions: LFS_MB_1R medulloblastoma cells, at 0.5 µM, stronger effect = higher value;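 also: cells exposed for 96 hours before readout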

SMILES | inhibition
O=c1[nH]cnc2c1ncn2C1CCC(CO)O1 (configuration not stated) | -24.1% (inactive)
Cc1cn(C2C=CC(CO)O2)c(=O)[nH]c1=O (configuration not stated) | -29.1% (inactive)
Nc1ccn(C2CCC(CO)O2)c(=O)n1 (configuration not stated) | -18.2% (inactive)

same assay, conditions: LFS_MB_1R medulloblastoma cells, measured here: combination with BGB IC40, at 0.05 µM, stronger effect = higher value

SMILES | inhibition [%]
O=c1[nH]cnc2c1ncn2C1CCC(CO)O1 (configuration not stated) | -1.26
Cc1cn(C2C=CC(CO)O2)c(=O)[nH]c1=O (configuration not stated) | -18.5
Nc1ccn(C2CCC(CO)O2)c(=O)n1 (configuration not stated) | -11.6

same assay, conditions: LFS_MB_1R medulloblastoma cells, measured here: combination with cisplatin, at 0.5 µM, stronger effect = higher value

SMILES | inhibition [%]
O=c1[nH]cnc2c1ncn2C1CCC(CO)O1 (configuration not stated) | -27.1
Cc1cn(C2C=CC(CO)O2)c(=O)[nH]c1=O (configuration not stated) | -42.3
Nc1ccn(C2CCC(CO)O2)c(=O)n1 (configuration not stated) | -19.1

same assay, conditions: LFS_MB_1R medulloblastoma cells, measured here: combination with cisplatin, at 5 µM, stronger effect = higher value

SMILES | inhibition [%]
O=c1[nH]cnc2c1ncn2C1CCC(CO)O1 (configuration not stated) | -51.2
Cc1cn(C2C=CC(CO)O2)c(=O)[nH]c1=O (configuration not stated) | -74.7
Nc1ccn(C2CCC(CO)O2)c(=O)n1 (configuration not stated) | -44
